About 7,900 targets were measured; listed, in parts, are those with a hit and a random draw of the rest. About 0.6% of all pairs of compound and target were hits. Values without a mark were called inactive.
Columns and labels:
Experiment in all cases: log2 fold change, soluble protein after heating vs DMSO (PISA); higher = thermal stabilisation; K562 cells, 10 uM, 30 min; active = over 0.2 and 3.5 SD of the protein, either way, in both replicates (recomputed)
[1] = compound: Cc1ccc(NC(=O)c2ccc(CN3CC[C@H](N(C)C)C3)c(C(F)(F)F)c2)cc1Nc1nccc(-c2cncnc2)n1 [bafetinib]
In short: (§1)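 Values are thermal stability changes relative to control samples and are taken from duplicates. They are stated as log2 fold changes. Before quantification by TMTpro 16plex LC-MS/MS with equalised channel sums, K562 cells at 2×10^6 cells/mL were treated with 10 μM compound for 30 min, heated in aliquots for 3 min across 48°C-58°C, pooled, extracted in PBS with 0.5% NP-40 at 4°C, and centrifuged at 21,000xg for 90 min to give the soluble supernatant.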

[2] = compound: Cc1cccc(CC(=O)N2CCc3c2ccc(-c2cn(C)c4ncnc(N)c24)c3F)n1
In short: as §1

[3] = compound: Cc1cn(-c2cc(NC(=O)c3ccc(C)c(Nc4nccc(-c5cccnc5)n4)c3)cc(C(F)(F)F)c2)cn1 [nilotinib]
In short: as §1

[4] = compound: Cc1nc(Nc2n[nH]c3c2CN(C(=O)N[C@H](CN(C)C)c2ccccc2)C3(C)C)c2sccc2n1
In short: as §1

[5] = compound: Cc1nc(Nc2ncc(C(=O)Nc3c(C)cccc3Cl)s2)cc(N2CCN(CCO)CC2)n1 [dasatinib]
In short: as §1

[6] = compound: Cc1ncc(-c2ccnc(Nc3ccc(S(C)(=O)=O)cc3)n2)n1C(C)C
In short: as §1

[7] = compound: Cn1cc(-c2ccc3c(c2)CCN3C(=O)Cc2cccc(C(F)(F)F)c2)c2c(N)ncnc21
In short: as §1

[8] = compound: Cn1cc(-c2ccc3nnc(C(F)(F)c4ccc5ncccc5c4)n3n2)cn1
In short: as §1

[9] = compound: Cn1cncc1[C@@](N)(c1ccc(Cl)cc1)c1ccc2c(c1)c(-c1cccc(Cl)c1)cc(=O)n2C [tipifarnib]
In short: as §1

[10] = compound: FC(F)(F)c1ccc(/C=C/c2nc(COc3ccc(CCCCn4ccnn4)cc3)co2)cc1 [mubritinib]
In short: as §1

[11] = compound: NC(=O)Nc1cc(-c2cccc(F)c2)sc1C(=O)N[C@H]1CCCNC1
In short: as §1

[12] = compound: NC(=O)c1cnc(N[C@@H]2CCCC[C@@H]2N)nc1Nc1cccc(-n2nccn2)c1
In short: as §1

[13] = compound: NC1(c2ccc(-c3nc4ccn5c(=O)[nH]nc5c4cc3-c3ccccc3)cc2)CCC1
In short: as §1

[14] = compound: NCC(=O)Nc1ccc(-n2nc(C(F)(F)F)cc2-c2ccc3c(ccc4ccccc43)c2)cc1
In short: as §1

[15] = compound: Nc1ccccc1NC(=O)c1ccc(CNC(=O)OCc2cccnc2)cc1 [entinostat]
In short: as §1

[16] = compound: O=C(CCCCCCC(=O)Nc1ccccc1)NO [vorinostat]
In short: as §1

[17] = compound: O=C(CCCCCCNC(=O)c1cnc(N(c2ccccc2)c2ccccc2Cl)nc1)NO [citarinostat]
In short: as §1

[18] = compound: O=C(O)c1ccc2c(c1)nc(Nc1cccc(Cl)c1)c1ccncc12 [silmitasertib]
In short: as §1

[19] = compound: O=C1NC(=O)C(c2cnc3ccccn23)=C1c1cn2c3c(cc(F)cc13)CN(C(=O)N1CCCCC1)CC2
In short: as §1

[20] = compound: c1cc(OCCN2CCCCC2)cc(-c2n[nH]c3ccc(-c4nnc[nH]4)cc23)c1
In short: as §1

Chain of UniProt Q13530 (Q13530 whole entry, looked up): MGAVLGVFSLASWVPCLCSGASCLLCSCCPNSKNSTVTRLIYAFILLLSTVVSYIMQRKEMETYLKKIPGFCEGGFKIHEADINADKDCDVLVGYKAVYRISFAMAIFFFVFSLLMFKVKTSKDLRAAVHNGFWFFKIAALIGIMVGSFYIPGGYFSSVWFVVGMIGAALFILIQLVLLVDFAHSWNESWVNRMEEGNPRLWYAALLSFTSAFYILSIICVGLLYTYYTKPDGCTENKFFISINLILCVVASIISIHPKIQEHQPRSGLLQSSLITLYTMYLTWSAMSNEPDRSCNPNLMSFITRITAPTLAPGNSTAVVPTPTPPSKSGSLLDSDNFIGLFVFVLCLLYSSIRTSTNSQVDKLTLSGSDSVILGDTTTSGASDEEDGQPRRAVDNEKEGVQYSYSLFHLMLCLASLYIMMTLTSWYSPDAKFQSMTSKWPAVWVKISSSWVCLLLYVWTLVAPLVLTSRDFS
Chain of UniProt Q92878 (Q92878 whole entry, looked up): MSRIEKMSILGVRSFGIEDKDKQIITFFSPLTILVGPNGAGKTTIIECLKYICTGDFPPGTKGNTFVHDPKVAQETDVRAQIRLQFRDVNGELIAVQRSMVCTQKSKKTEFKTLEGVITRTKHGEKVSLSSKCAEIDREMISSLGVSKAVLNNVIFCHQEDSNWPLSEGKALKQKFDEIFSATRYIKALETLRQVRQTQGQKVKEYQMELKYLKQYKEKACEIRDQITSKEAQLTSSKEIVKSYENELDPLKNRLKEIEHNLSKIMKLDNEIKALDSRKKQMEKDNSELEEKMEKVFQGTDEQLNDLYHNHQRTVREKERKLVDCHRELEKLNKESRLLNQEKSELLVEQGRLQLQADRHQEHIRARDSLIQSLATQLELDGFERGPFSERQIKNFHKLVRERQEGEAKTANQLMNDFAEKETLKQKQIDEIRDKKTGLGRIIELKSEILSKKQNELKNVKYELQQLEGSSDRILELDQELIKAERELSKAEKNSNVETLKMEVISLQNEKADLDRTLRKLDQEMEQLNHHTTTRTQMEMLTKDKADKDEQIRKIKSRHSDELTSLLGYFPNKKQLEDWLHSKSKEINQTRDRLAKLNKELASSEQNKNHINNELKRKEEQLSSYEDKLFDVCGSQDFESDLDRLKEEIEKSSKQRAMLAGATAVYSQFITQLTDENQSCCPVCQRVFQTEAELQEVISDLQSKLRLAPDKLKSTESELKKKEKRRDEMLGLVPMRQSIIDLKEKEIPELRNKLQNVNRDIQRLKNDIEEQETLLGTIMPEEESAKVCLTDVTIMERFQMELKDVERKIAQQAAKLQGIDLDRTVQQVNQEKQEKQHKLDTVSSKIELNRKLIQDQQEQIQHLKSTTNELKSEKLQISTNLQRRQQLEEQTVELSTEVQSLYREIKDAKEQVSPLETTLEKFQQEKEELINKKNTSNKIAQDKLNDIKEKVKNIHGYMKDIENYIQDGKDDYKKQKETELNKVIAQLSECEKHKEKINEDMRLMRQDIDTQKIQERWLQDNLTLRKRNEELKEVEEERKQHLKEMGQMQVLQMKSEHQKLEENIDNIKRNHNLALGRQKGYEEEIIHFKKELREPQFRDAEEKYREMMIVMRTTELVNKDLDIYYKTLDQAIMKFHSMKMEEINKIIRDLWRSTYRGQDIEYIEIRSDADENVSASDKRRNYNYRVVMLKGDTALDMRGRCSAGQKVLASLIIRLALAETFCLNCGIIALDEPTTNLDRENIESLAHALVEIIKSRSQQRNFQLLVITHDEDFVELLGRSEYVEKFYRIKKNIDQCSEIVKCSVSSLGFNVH
Chain of UniProt Q9UPN6 (Q9UPN6 whole entry, looked up): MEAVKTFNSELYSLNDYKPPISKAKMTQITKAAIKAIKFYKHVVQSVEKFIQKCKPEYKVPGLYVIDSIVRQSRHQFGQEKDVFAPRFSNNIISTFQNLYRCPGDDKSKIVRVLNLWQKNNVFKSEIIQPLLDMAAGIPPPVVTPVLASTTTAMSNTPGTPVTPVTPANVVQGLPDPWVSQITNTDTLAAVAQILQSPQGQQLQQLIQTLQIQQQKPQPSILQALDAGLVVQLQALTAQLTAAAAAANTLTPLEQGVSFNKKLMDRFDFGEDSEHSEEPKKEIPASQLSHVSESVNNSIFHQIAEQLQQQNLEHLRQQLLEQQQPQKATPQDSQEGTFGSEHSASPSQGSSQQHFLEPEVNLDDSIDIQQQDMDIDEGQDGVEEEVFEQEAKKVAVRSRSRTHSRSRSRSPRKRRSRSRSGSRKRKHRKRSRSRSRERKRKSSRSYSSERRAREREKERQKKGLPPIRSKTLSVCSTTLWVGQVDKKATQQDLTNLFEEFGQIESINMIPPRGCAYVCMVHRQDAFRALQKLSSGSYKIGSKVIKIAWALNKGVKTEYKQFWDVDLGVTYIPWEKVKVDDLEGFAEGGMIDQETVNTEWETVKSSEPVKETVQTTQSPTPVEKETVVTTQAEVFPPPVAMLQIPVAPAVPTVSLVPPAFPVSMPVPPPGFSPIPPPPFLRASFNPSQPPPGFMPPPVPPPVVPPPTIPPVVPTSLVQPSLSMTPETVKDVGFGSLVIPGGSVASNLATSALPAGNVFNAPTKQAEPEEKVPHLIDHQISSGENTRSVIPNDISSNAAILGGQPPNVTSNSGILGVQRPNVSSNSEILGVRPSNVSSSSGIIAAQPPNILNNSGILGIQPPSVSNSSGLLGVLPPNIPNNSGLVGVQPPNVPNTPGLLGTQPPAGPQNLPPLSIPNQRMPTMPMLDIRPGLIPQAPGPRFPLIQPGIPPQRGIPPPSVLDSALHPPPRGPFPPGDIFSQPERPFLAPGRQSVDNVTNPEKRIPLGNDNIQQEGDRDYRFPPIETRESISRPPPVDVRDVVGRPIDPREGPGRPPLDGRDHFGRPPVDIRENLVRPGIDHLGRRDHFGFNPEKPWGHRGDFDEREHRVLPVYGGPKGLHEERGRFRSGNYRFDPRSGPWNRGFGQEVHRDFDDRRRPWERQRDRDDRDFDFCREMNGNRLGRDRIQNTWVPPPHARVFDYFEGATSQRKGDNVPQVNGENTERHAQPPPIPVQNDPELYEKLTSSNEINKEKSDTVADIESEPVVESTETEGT
Chain of UniProt P46063 (P46063 whole entry, looked up): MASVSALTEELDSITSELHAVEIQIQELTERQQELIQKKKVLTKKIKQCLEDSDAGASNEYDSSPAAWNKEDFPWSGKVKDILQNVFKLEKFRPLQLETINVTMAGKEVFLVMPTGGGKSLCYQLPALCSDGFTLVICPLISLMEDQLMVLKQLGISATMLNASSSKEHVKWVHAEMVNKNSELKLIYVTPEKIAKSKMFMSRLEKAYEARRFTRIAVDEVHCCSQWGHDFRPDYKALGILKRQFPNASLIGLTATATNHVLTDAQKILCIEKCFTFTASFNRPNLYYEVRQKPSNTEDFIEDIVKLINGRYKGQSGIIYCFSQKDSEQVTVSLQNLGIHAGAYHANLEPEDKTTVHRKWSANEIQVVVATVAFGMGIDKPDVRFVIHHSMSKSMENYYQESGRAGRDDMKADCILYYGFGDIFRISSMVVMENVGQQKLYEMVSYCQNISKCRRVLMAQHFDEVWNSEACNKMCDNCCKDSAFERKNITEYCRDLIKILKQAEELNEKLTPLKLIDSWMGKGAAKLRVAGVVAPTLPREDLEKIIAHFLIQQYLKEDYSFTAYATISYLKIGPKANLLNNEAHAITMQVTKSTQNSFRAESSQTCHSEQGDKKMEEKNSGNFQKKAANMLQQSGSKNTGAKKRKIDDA
Chain of UniProt Q99961 (Q99961 whole entry, looked up): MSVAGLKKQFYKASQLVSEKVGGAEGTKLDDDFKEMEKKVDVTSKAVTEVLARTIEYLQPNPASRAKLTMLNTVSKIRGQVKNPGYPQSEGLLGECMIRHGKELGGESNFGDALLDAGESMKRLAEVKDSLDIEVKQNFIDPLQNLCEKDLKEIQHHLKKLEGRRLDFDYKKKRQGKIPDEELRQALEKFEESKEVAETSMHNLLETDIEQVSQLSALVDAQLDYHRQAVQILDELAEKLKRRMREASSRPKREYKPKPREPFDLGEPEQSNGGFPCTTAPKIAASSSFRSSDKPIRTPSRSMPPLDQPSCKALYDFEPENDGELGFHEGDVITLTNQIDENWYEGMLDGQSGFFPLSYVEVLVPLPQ
Chain of UniProt P58004 (P58004 whole entry, looked up): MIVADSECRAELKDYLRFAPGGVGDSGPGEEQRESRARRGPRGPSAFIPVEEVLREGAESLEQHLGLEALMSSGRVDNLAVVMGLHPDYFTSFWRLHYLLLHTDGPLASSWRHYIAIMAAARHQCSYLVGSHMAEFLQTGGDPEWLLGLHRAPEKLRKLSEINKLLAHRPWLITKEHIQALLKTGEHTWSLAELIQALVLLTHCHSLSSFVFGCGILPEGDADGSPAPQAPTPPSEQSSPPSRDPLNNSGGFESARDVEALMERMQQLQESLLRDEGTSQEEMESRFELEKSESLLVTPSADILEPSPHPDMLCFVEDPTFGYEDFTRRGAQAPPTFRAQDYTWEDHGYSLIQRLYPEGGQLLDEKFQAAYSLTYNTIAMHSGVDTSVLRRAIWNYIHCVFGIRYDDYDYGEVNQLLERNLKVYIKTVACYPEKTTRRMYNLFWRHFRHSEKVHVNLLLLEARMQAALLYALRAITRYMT
Chain of UniProt Q8IZV5 (Q8IZV5 whole entry, looked up): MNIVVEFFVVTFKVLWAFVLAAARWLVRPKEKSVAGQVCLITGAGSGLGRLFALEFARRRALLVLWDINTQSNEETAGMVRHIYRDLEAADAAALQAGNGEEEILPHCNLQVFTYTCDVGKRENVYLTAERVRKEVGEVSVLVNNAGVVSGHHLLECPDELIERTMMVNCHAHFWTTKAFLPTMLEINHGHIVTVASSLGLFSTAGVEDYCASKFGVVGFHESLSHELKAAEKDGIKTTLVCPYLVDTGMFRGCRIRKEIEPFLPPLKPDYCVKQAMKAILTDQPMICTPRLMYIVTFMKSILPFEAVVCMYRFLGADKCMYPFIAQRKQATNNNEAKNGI

Target	log2 fold change [1]	log2 fold change [2]	log2 fold change [3]	log2 fold change [4]	log2 fold change [5]	log2 fold change [6]	log2 fold change [7]	log2 fold change [8]	log2 fold change [9]	log2 fold change [10]	log2 fold change [11]	log2 fold change [12]	log2 fold change [13]	log2 fold change [14]	log2 fold change [15]	log2 fold change [16]	log2 fold change [17]	log2 fold change [18]	log2 fold change [19]	log2 fold change [20]
SART3, A0A499FI31	-0.057	0.039	-0.02	-0.189	-0.128	-0.261 (active)	0.029	-0.001	0.008	0.024	-0.011	-0.105	-0.175	-0.054	0.055	0.1	0.098	0.114	-0.136	-0.02
SESN2 (UniProt P58004)	-0.09	0.136	-0.02	-0.207	-0.034	-0.063	0.069	-0.069	-0.213	0.042	-0.069	-0.159	-0.129	-0.093	0.075	0.079	-0.081	0.108	-0.123	0.026
RNPS1 (UniProt Q15287)	-0.073	-0.032	-0.035	-0.62 (active)	-0.007	-0.12	-0.037	0.011	-0.084	0.003	-0.019	-0.39	0.097	0.031	-0.06	0.024	0.038	-0.111	-0.018	-0.146
RPS13 (UniProt P62277)	0.342	0	0.017	0.221	0.088	-0.051	-0.237	-0.089	0.204	-0.184	0.058	0.093	0.246	0.115	-0.062	0.019	-0.121	-0.022	0.091	-0.182
SEC16A isoform 5 (UniProt O15027)	0.023	0.096	0.017	-0.048	-0.169	0.021	-0.006	-0.051	0.012	-0.081	0.006	-0.072	-0.14	0.055	0.071	0.154	0.071	-0.007	0.191	-0.022
RPS25 (UniProt P62851)	0.259	-0.007	0.015	0.174	0.07	-0.032	-0.177	-0.077	0.062	-0.068	-0.043	0.071	0.192	0.053	-0.072	0.032	-0.066	-0.061	0.107	-0.052
RDH10 (UniProt Q8IZV5)	-0.031	0.15	0.051	-0.032	0.237 (active)	-0.014	0.37 (active)	0.183	0.028	0.106	-0.033	-0.017	-0.016	0.015	0.015	-0.069	-0.019	-0.097	-0.039	0.012
RAD50 isoform 2 (UniProt Q92878)	-0.015	0.009	-0.039	-0.112	-0.089	-0.016	0.023	0.042	-0.017	0.063	-0.011	-0.042	-0.057	-0.064	0.038	-0.014	0.047	-0.008	-0.034	0.009
SERINC3 (UniProt Q13530)	-0.031	-0.035	0.02	0.039	-0.123	0.07	-0.014	-0.077	-0.115	0.009	-0.111	-0.027	-0.195	-0.267	-0.07	-0.044	-0.093	0.054	0.018	-0.031
RNASET2 (UniProt O00584)	-0.261 (active)	-0.006	0.016	-0.002	-0.031	-0.034	-0.065	0.027	0.067	0.021	-0.082	-0.114	-0.285 (active)	-0.033	-0.012	-0.04	0.074	-0.018	-0.048	-0.102
RECQL (UniProt P46063)	0.005	-0.019	0.025	0.006	-0.043	-0.033	0.055	-0.006	-0.034	0.017	0.034	-0.076	-0.047	-0.033	0.001	0.045	0.092	-0.028	-0.019	-0.03
RPS12 (UniProt P25398)	0.112	0.006	0.002	0.126	0.08	-0.012	-0.013	-0.004	0.049	-0.08	0.006	0.073	0.134	0.068	-0.032	-0.002	0.009	-0.042	0.076	-0.113
RPS16 (UniProt P62249)	0.279	-0.026	0.07	0.207	0.053	-0.019	-0.078	-0.048	0.107	-0.066	0.086	0.08	0.182	0.043	-0.043	0.017	-0.044	-0.097	0.093	-0.119
SH3GL1 (UniProt Q99961)	-0.018	0.069	-0.084	-0.18	-0.262	-0.014	0.055	0.02	-0.114	0.122	-0.049	-0.088	-0.106	-0.032	0.143	0.082	0.068	0.028	0.006	-0.041
RCN3 (UniProt Q96D15)	-0.015	-0.318 (active)	0.015	-0.011	0.045	0.011	0.162	0.057	-0.038	-0.056	-0.042	-0.027	0.105	-0.013	-0.027	-0.122	-0.063	-0.002	-0.039	0.12
SCAF8 isoform 2 (UniProt Q9UPN6)	-0.024	0.019	-0.032	-0.208	-0.212	0.069	0.064	0.008	-0.027	0.023	-0.062	-0.028	-0.086	-0.044	0.053	0.166	0.058	-0.003	-0.098	-0.093

Source: the supplement of paper PMC10849652
